According to the supplement of paper PMC10646978:
± gives the standard deviation.

Legend:
Settings in all cases: modulator concentration 10 µM
[1] = system: RAW-Dual (murine macrophage reporter line); assay: NF-kB reporter (SEAP) activity fold change vs agonist alone; higher = enhanced NF-kB activity
Procedure, shortened: (§1)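 Overnight stimulation with a PRR agonist followed pre-incubation for 1 hour at 37 °C with compound at 10 μM final. This was done in RAW-Dual murine macrophage reporter cells seeded at 50 000 per well in 384-well plates. NF-κB (SEAP, QUANTI-Blue absorbance at 620 nm) and IRF (Lucia luciferase, QUANTI-Luc luminescence) were read from the supernatant. Each reporter's fold change relative to the mean agonist-only control on the same plate was averaged over replicate plates.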

[2] = system: RAW-Dual (murine macrophage reporter line); assay: IRF reporter (Lucia luciferase) activity fold change vs agonist alone; higher = enhanced IRF activity
Procedure, shortened: as §1

[3] = system: RAW-Dual (murine macrophage reporter line); assay: viability score (confluency relative to resting cells, overnight) (fraction); higher = more viable, active = viable (0.7 or more)
Procedure, shortened: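 A compound met the cutoff when both of two confluency masks exceeded 70% of resting cells. Those masks were made with IncuCyte software from IncuCyte images of RAW-Dual macrophages treated overnight at 10 μM final. This is the basis of the viability score, which is confluency relative to resting cells.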

[4] = agonist: CpG ODN 1826 0.5 ug/mL

Structure (SMILES) | NF-kB reporter [1, 4] | NF-kB reporter ([1]; agonist: LPS 0.1 ug/mL) | NF-kB reporter ([1]; agonist: MPLA […]) | IRF reporter ([2]; agonist: 3'3'-cGAMP 10 ug/mL) | IRF reporter ([2]; agonist: LPS 0.1 ug/mL) | IRF reporter ([2]; agonist: MPLA […]) | viability score [3]
COc1cc2nccc(Oc3ccc(NC(=O)C4(C(=O)Nc5ccc(F)cc5)CC4)cc3)c2cc1OC.O=C(O)C[C@H](O)C(=O)O | 0.56 ± 0.046 | 0.51 ± 0.026 | 0.696 ± 0.019 | 0.103 ± 0.0071 | 0.317 ± 0.031 | 0.337 ± 0.027 | 0.842 (active)
O=C1C(=Cc2ccncc2)CCC1=Cc1ccncc1 | 1.03 ± 0.082 | 0.928 ± 0.08 | 0.971 ± 0.12 | 0.993 ± 0.045 | 1.21 ± 0.17 | 1.28 ± 0.27 | 1.01 (active)
CN1CCOC(c2ccccc2)c2ccccc2C1.Cl (configuration not stated) | 1.11 ± 0.27 | 1.04 ± 0.052 | 1.05 ± 0.078 | 0.84 ± 0.031 | 1.36 ± 0.16 | 0.95 ± 0.23 | 1.01 (active)
COc1ccc(C2N3CC4(C)CN2CC(C)(C3)C4O)cc1 (configuration not stated) | 0.816 ± 0.067 | 0.949 ± 0.046 | 0.966 ± 0.1 | 0.995 ± 0.055 | 1.49 ± 0.086 | 1.66 ± 0.15 | 1.01 (active)
O=C(O[C@@H]1C[C@@H]2C[C@@H]3C[C@H](C1)N2CC3=O)c1c[nH]c2ccccc12 [Prestw-1510] | 0.575 ± 0.048 | 0.718 ± 0.056 | 0.697 ± 0.043 | 0.931 ± 0.04 | 0.958 ± 0.055 | 0.958 ± 0.18 | 1 (active)
CCOc1ccc(CN2CCN(c3cc(C)nc4c5c(C)cc(C)nc5nn34)CC2)cc1 | 0.944 ± 0.08 | 1.04 ± 0.077 | 1.02 ± 0.022 | 1.05 ± 0.1 | 1 ± 0.14 | 0.96 ± 0.26 | 1 (active)
CC1CC2(NC(=O)NC2=O)C(C)CN1C (configuration not stated) | 0.933 ± 0.061 | 1.01 ± 0.088 | 0.87 ± 0.053 | 0.99 ± 0.034 | 1.34 ± 0.2 | 1.21 ± 0.15 | 1 (active)
O=C(CCC(=O)NN=Cc1ccc(O)cc1)NN=Cc1ccc(O)cc1 | 0.915 ± 0.073 | 0.963 ± 0.062 | 0.947 ± 0.036 | 0.973 ± 0.12 | 0.974 ± 0.04 | 0.787 ± 0.085 | 1 (active)
Cc1cc(NC(=O)CC(C)C)ccc1N1CCCCC1=O | 1.03 ± 0.097 | 1.03 ± 0.085 | 0.936 ± 0.11 | 1 ± 0.065 | 1.23 ± 0.11 | 1.14 ± 0.32 | 1.01 (active)
CC(C)(C)C(=O)Oc1ccc(S(=O)(=O)Nc2ccccc2C(=O)NCC(=O)O)cc1 | 0.755 ± 0.05 | 1.07 ± 0.086 | 1.18 ± 0.063 | 1.1 ± 0.064 | 1.09 ± 0.26 | 1.38 ± 0.47 | 0.972 (active)
O=C(c1ccc(S(=O)(=O)N2CCCC2)cc1)N1CC(Nc2ccncn2)C1 | 0.978 ± 0.1 | 0.986 ± 0.086 | 0.921 ± 0.057 | 0.969 ± 0.071 | 1.23 ± 0.13 | 1.06 ± 0.095 | 1 (active)
O=C(O)C=C(CC(=O)O)C(=O)O | 1.02 ± 0.084 | 1.05 ± 0.074 | 0.946 ± 0.021 | 0.996 ± 0.12 | 0.971 ± 0.038 | 0.983 ± 0.092 | 1 (active)
CCN(CC)CCOC(=O)C(Cc1cccc2ccccc12)CC1CCCO1.O=C(O)C(=O)O (configuration not stated) | 0.672 ± 0.21 | 1.05 ± 0.061 | 0.998 ± 0.11 | 0.491 ± 0.026 | 1.12 ± 0.2 | 1.27 ± 0.13 | 0.977 (active)
CCN(CC)CC#CC(OC)(c1ccccc1)c1ccccc1.Cl | 0.356 ± 0.088 | 0.414 ± 0.063 | 0.47 ± 0.082 | 0.549 ± 0.019 | 1.16 ± 0.16 | 1.29 ± 0.23 | 0.148 (inactive)
CCOc1nc2cccc(C(=O)O)c2n1Cc1ccc(-c2ccccc2-c2nnn[nH]2)cc1 [Prestw-1258] | 1.29 ± 0.26 | 1.16 ± 0.11 | 0.925 ± 0.074 | 0.918 ± 0.029 | 0.914 ± 0.093 | 1.14 ± 0.14 | 0.995 (active)
CCN1C(=O)C(=Cc2nc3ccccc3c(=O)n2-c2ccc(C)cc2)c2ccccc21 | 1.06 ± 0.085 | 1.08 ± 0.071 | 0.994 ± 0.077 | 0.89 ± 0.035 | 1.55 ± 0.28 | 1.11 ± 0.078 | 1.01 (active)
O=C(CN(c1cc(Cl)cc(Cl)c1)S(=O)(=O)c1ccccc1)N1CCCCCC1 | 1.06 ± 0.13 | 1.13 ± 0.1 | 1.13 ± 0.068 | 0.943 ± 0.14 | 0.991 ± 0.062 | 0.875 ± 0.057 | 0.996 (active)
Cc1ccc(CCNc2ccccc2C)cn1 | 1.05 ± 0.084 | 0.931 ± 0.11 | 1.2 ± 0.12 | 1 ± 0.067 | 1.35 ± 0.21 | 1.73 ± 0.39 | 0.993 (active)

Structure (SMILES) | NF-kB reporter [1, 4] | NF-kB reporter ([1]; agonist: LPS 0.1 ug/mL) | NF-kB reporter ([1]; agonist: MPLA […]) | IRF reporter ([2]; agonist: 3'3'-cGAMP 10 ug/mL) | IRF reporter ([2]; agonist: LPS 0.1 ug/mL) | IRF reporter ([2]; agonist: MPLA […]) | viability score [3]
COc1ccc(CNC2CCCc3ccccc32)c(OC)c1 (configuration not stated) | 0.48 ± 0.13 | 0.812 ± 0.088 | 0.775 ± 0.12 | 0.615 ± 0.027 | 1.23 ± 0.13 | 1.61 ± 0.17 | 0.94 (active)
CCN(Cc1ccncc1)C(=O)C(CO)c1ccccc1 (configuration not stated) | 0.998 ± 0.087 | 0.997 ± 0.11 | 1.04 ± 0.071 | 0.972 ± 0.076 | 0.954 ± 0.058 | 0.932 ± 0.08 | 1 (active)
O=c1c2ccccc2n(Cc2nc(-c3ccc(F)c(F)c3)no2)c(=O)n1C1CC1 | 0.84 ± 0.076 | 1.21 ± 0.096 | 0.923 ± 0.11 | 0.995 ± 0.074 | 1.04 ± 0.074 | 1.07 ± 0.15 | 0.971 (active)
Nc1ncnc2c1ncn2[C@@H]1O[C@H](CO)[C@@H](O)[C@@H]1O.O | 1.09 ± 0.064 | 1.02 ± 0.065 | 0.997 ± 0.058 | 0.714 ± 0.026 | 1.04 ± 0.13 | 1.18 ± 0.14 | 0.991 (active)
CC(C)c1noc(CN2CCC(n3nc(C(F)(F)F)n(C)c3=O)CC2)n1 | 0.975 ± 0.13 | 1.11 ± 0.091 | 0.939 ± 0.069 | 0.993 ± 0.05 | 1.08 ± 0.12 | 1.15 ± 0.13 | 1 (active)
CNC(=O)c1ccc2cc(C3(O)CCn4cncc43)ccc2c1 (configuration not stated) | 0.99 ± 0.15 | 0.866 ± 0.28 | 0.937 ± 0.052 | 0.932 ± 0.04 | 0.964 ± 0.22 | 0.945 ± 0.17 | 0.995 (active)
OC(c1cc(C(F)(F)F)nc2c(C(F)(F)F)cccc12)C1CCCCN1 (configuration not stated) [Prestw-126] | 0.781 ± 0.051 | 0.973 ± 0.1 | 0.887 ± 0.059 | 1.13 ± 0.076 | 2.89 ± 0.33 | 1.75 ± 0.16 | 0.0879 (inactive)
N#Cc1c(N=Cc2ccc(O)cc2)sc2c1CCCC2 | 0.688 ± 0.055 | 0.94 ± 0.069 | 0.979 ± 0.11 | 0.713 ± 0.049 | 1.17 ± 0.22 | 1.23 ± 0.24 | 0.997 (active)
COC(CNS(=O)(=O)c1ccccc1Br)c1ccc(C)s1 (configuration not stated) | 1.04 ± 0.1 | 1.05 ± 0.095 | 1.13 ± 0.086 | 0.86 ± 0.082 | 0.965 ± 0.058 | 0.854 ± 0.098 | 0.997 (active)
COc1cc2c(cc1OC)C1Cc3ccc(OC)c(OC)c3CN1CC2 (configuration not stated) | 0.932 ± 0.24 | 0.87 ± 0.044 | 0.949 ± 0.067 | 0.871 ± 0.052 | 1.09 ± 0.14 | 1.15 ± 0.17 | 1 (active)
CCCCCCc1ccc(O)cc1O | 1.02 ± 0.14 | 0.919 ± 0.21 | 0.874 ± 0.058 | 0.588 ± 0.057 | 1.2 ± 0.23 | 1.2 ± 0.13 | 0.298 (inactive)
Clc1ccc2nsnc2c1NC1=NCCN1 [Prestw-1182] | 1.14 ± 0.1 | 1.06 ± 0.085 | 0.958 ± 0.044 | 0.965 ± 0.044 | 0.93 ± 0.05 | 1.01 ± 0.13 | 0.995 (active)
Oc1ccccc1C=NNc1nc(-c2ccccc2)cc(-c2ccccc2)n1 | 0.769 ± 0.066 | 1.02 ± 0.088 | 1.03 ± 0.12 | 1.19 ± 0.12 | 1.16 ± 0.16 | 1.26 ± 0.2 | 0.987 (active)
NC(=O)CSc1nc(O)cc(=O)n1-c1ccccc1F | 0.987 ± 0.16 | 1.06 ± 0.088 | 1.09 ± 0.11 | 0.978 ± 0.048 | 1.39 ± 0.26 | 1.23 ± 0.13 | 1.01 (active)
O=c1[nH]cnc2scc(-c3ccc(Br)cc3)c12 | 0.924 ± 0.067 | 1.08 ± 0.073 | 1.03 ± 0.061 | 1.14 ± 0.042 | 1.65 ± 0.13 | 1.29 ± 0.16 | 0.975 (active)
O=C(NC1CCC(F)(F)CC1)c1cc(Br)cs1 | 1.13 ± 0.064 | 0.996 ± 0.075 | 0.984 ± 0.04 | 0.833 ± 0.051 | 1.04 ± 0.052 | 1.03 ± 0.15 | 0.999 (active)
O=C(NC1CCCCCC1)c1ccc([N+](=O)[O-])cc1Cl | 1.1 ± 0.084 | 0.94 ± 0.07 | 0.919 ± 0.1 | 0.804 ± 0.035 | 1.08 ± 0.14 | 1.08 ± 0.13 | 0.983 (active)
CN1C2CCCC1CC(NC(=O)c1nn(C)c3ccccc13)C2.Cl (configuration not stated) | 0.712 ± 0.31 | 0.879 ± 0.044 | 0.984 ± 0.069 | 0.873 ± 0.034 | 1.13 ± 0.16 | 1.03 ± 0.19 | 0.998 (active)
